# Source: PubChem BioAssay
# An excerpt weighted towards active compounds, which were near 10% of everything screened.
# ALDH1A1 inh = qHTS Assay for Inhibitors of Aldehyde Dehydrogenase 1 (ALDH1A1); Purified ALDH1A1, NADH fluorescence, propionaldehyde substrate; Potency, µM (top dose mostly 75.3 µM), for inactives: at the top dose activity, negative = inhibition, most hits filed as inhibitors; actives 7.3% (n = 220,000); AID 1030, 2008; active = well fitted inhibition curve with a large enough effect, not every such curve was filed as active; inconclusive = small, poorly fitted or top-dose-only effect, or another doubt; inactive = no such curve, though single readings can be large or run the other way;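 note: potency is the fitted concentration of half-maximal effect; plate controls were no enzyme wells and a reference inhibitor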
# GLA inh pH 4.5 = qHTS Assay for Inhibitors of Human alpha-Galactosidase at pH 4.5 | activity change, negative = inhibition, % at 105 µM | 230,000 tested, under 10 active | purified enzyme, 4-MU-alpha-Gal fluorescence, pH 4.5 | Alpha-galactosidase A (Homo sapiens), P06280;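 note: 0% = full activity with enzyme and -100% = basal without enzyme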
# Target sequence (P06280 whole entry, looked up): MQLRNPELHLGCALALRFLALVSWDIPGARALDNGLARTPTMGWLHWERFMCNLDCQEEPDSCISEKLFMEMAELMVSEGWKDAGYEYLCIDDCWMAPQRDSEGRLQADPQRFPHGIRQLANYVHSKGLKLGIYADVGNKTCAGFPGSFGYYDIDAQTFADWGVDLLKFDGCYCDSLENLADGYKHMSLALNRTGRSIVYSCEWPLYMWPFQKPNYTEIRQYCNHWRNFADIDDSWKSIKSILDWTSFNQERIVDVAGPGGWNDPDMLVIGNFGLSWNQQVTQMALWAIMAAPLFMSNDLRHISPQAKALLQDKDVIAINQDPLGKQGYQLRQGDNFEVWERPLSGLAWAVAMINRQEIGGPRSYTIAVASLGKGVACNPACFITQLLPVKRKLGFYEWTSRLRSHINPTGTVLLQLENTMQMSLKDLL
# 12-hLO inh = qHTS Assay for Inhibitors of 12-hLO (12-human lipoxygenase); Polyunsaturated fatty acid lipoxygenase ALOX12 (Homo sapiens), P18054; Potency, µM (series often up to 57.1 µM), without a hit: at the highest dose activity change, negative = inhibition, most hits filed as inhibitors; actives 0.12% (n = 150,000); purified 12-hLO, xylenol orange hydroperoxide absorbance; note: potency is the fitted concentration of half-maximal effect; nearly all actives have a fitted effect of over 55% in size
#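 Purified human 12hLO (150 nM), preincubated 15 min with compound, then 40 uM arachidonic acid for 30 min, room temperature, Hepes pH 7.0 with 0.01% Triton X-100. Hydroperoxide detected by ferrous iron/xylenol orange; 573/405 nm absorbance ratio gives reaction progress.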
# GLA spleen mod = qHTS Assay for Inhibitors and Activators of Human alpha-Galactosidase From Spleen Homogenate | human spleen homogenate, 4MU-alpha-Gal fluorescence, 40 min | Potency, µM (top dose mostly 80 µM), for the others: top-dose activity change, negative = inhibition, actives largely listed as inhibitors | actives 0.008% (n = 240,000) | AID 2107, 2009;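 note: potency is the fitted concentration of half-maximal effect; 0% = enzyme with vehicle and -100% = no enzyme basal signal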
#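 Spleen homogenate 1 ug + cpd (titration) + 4-MU-alpha-D-galactopyranoside 1 mM; 37C 40 min; 50 mM citrate/phosphate pH 5.0, 0.01% Tween-20; stop pH 10; fluorescence 365/440; AC50 via Hill.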
# HPGD inh = qHTS Assay for Inhibitors of HPGD (15-Hydroxyprostaglandin Dehydrogenase). 15-hydroxyprostaglandin dehydrogenase [NAD(+)] (Homo sapiens), P15428. purified HPGD, NADH fluorescence kinetic, PGE2 substrate. Potency, µM, inactives show top-dose activity change, negative = inhibition, usual class: inhibitors. actives 4.3% (n = 150,000); active = well fitted inhibition curve with a large enough effect, not every such curve was filed as active; inconclusive = small, poorly fitted or top-dose-only effect, or another doubt; inactive = no such curve, though single readings can be large or run the other way; note: potency is the fitted concentration of half-maximal effect
# Target sequence (P15428 whole entry, looked up): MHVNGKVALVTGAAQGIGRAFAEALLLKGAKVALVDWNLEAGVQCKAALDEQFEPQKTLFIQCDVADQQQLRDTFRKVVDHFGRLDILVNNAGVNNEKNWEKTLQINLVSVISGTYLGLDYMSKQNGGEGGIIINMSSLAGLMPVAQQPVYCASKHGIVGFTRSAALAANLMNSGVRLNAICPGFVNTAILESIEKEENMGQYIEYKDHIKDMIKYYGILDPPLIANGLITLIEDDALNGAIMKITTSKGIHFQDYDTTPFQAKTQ
#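 20 nM HPGD preincubated 15 min at room temperature with compound in 50 mM Tris-HCl pH 8, 0.01% Tween 20. Started with 1 mM NAD+ and 30 uM prostaglandin E2; NADH fluorescence (360/450 nm) read 5 times over 30-s intervals, last minus first.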
# PNC inhibitor = High Content Assay for Compounds that inhibit the Assembly of the Perinucleolar Compartment; PC3M PTB-GFP, PNC prevalence imaging, 16 h; active compounds read low; activity change (PNC), negative = inhibition, % at 10 µM; actives 3.1% (n = 140,000); AID 2417, 2010;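 active = readout at or below -70, meaning at least 70% loss of cells showing the perinucleolar compartment, a nuclear body marking cancer cells; inconclusive = readout between -30 and a set limit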;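 note: plate controls were DMSO wells for no effect and camptothecin positive control wells for full effect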
#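 PC3M cells stably expressing PTB-GFP, 750–1000 cells/well, treated 16 h at 37 °C with compound (23 nl of library stock), in duplicate. After paraformaldehyde fixation and Hoechst stain, imaged at 20x; PNC prevalence scored by image analysis.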
# Starred values were filed as active, the others as inactive; u = inconclusive; x = not tested or not shown; ! = not active in a repeat; [ ] = another dose, or the depositor's remark. Unless noted, calls come from the whole dose curve; as a rule, active = well fitted curve in the direction sought with a large enough effect; inconclusive = small, poorly fitted or top-dose-only effect, or another doubt; inactive = no such curve, though single readings can be large; an effect the other way counts as inactive or inconclusive. Unless noted, % is set by controls: 0 for no effect and ±100 for the full control effect.
SMILES,ALDH1A1 inh,GLA inh pH 4.5,12-hLO inh,GLA spleen mod,HPGD inh,PNC inhibitor
O=C(O)CNS(=O)(=O)c1ccc(F)cc1,-5.1%,-2.1,-2.5%,0.4%,4.6%,u
CCCCC(C(=O)OCC)C(N)Cc1ccc(F)cc1 (centres undefined),1.5%,-11.5[21.1 µM],x,4.1%,x,x
CC(C)c1ccc(C(O)P(=O)(OC2CCCCC2)OC2CCCCC2)cc1 (centres undefined),x,-17.0,x,-0.2%,x,x
O=C(Nc1ccc(F)cc1)N1CCC(c2nc3c(nnn3Cc3ccccc3Cl)c(=O)[nH]2)CC1,-8.6%,-8.7,x,1.4%,x,x
O=c1c2ccccc2oc2cc(O)c(C3COCC(CO)C(O)C(O)C3O)c(O)c12 (centres undefined),u,-10.3,-0.5%,-3.1%,-7.0%,x
N#C/C(=C\c1ccc(-c2cccc([N+](=O)[O-])c2)o1)C(=O)N1CCOCC1,-14.2%,-4.2,x,-2.1%,x,x
CCCC(=O)c1ccc(N2CCN(C(=O)c3ccccc3Br)CC2)c(F)c1,15.8µM*,-18.0,-4.7%,-1.2%,-14.2%,27.9
Cc1ccc(Nc2nc3ccccc3s2)c(C)c1,4.1%,-7.6,-2.2%,6.1%,-18.5%,-26.5
O=C(Nc1nccs1)c1ccc(N2C(=O)C3CCCCC3C2=O)cc1 (centres undefined),u,11.8,x,-6.4%,x,x
Oc1cc2c(cc1C(c1ccc(Cl)c(Cl)c1)N1CCCC1)OCO2 (centres undefined),0.794µM*,4.5,x,-1.8%,x,x
O=C(c1ccccc1)c1c[nH]c(C(=O)NNc2ccccc2)c1,22.4µM*,-3.2,x,-3.3%,x,x
Cc1ccc(OC(C)C)c(CN(CCO)CCO)c1,-5.9%,5.8,-0.8%,5.2%,-3.9%,-90.8*
Cc1ccc(S(=O)(=O)CC(=O)c2cc(C)c(O)c(C)c2)cc1,1.78µM*,-12.7,x,7.3%,x,x
O=C(O)c1ccc(NC2=C(Cl)C(=O)c3ccccc3C2=O)cc1,x,0.7,x,-1.6%,x,x
CC(=O)[C@H]1CC[C@@H]2[C@]1(C)CC=C1[C@]23C=C[C@]2(C[C@H](O)CC[C@@]12C)[C@H](C(=O)O)[C@@H]3C(=O)O,x,x,4.6%[11.4 µM],x,x,x
CCOC(=O)N1CCN(c2nnnn2-c2ccccc2)CC1,u,2.5,0.5%,-0.5%,-5.3%,-13.5
COCCNC(=O)/C=C/c1c(Cl)cccc1Cl,-2.5%,8.6,-4.0%,u,12.6µM*,u
Cc1ccc(NC(=O)CSc2nnc(-c3cccs3)n2Cc2ccco2)cc1,-2.8%,-7.5,-3.7%,10.2%,3.9%,17.9
CC(=O)N1CCC2(CCCN(Cc3cc(C(F)(F)F)cc(C(F)(F)F)c3)C2)CC1,-0.1%,x,4.8%,-0.5%,-5.6%,x
CCN(CC)S(=O)(=O)c1ccc(N2Cc3ccccc3C2=N)cc1,9.8%,-0.6,x,-6.8%,x,x
Cc1ccc(C(=O)OCC(=O)Nc2nc(-c3ccccc3)cs2)cc1NC(=O)c1ccco1,u,-0.2,x,-2.8%,x,x
COC(=O)c1cc(OC)c(OC)cc1NC(=O)CCCCCN1C(=O)CCC1=O,-11.7%,-6.4,-1.9%,-5.3%,-17.9%,1.2
O=C(CSc1nnnn1C1CCCCC1)NCc1ccc2c(c1)OCO2,14.1µM*,6.3,-5.7%,0.2%,-1.8%,14.6
COc1ccc(C(=O)c2sc3nc(C)cc(-c4cccs4)c3c2N)cc1OC,6.4%,-5.7,-2.0%,0.0%,-11.2%,-81.7*
CCOc1ccc(/C(O)=C2\C(=O)C(=O)N(c3cc(C)on3)C2c2ccccc2OC)cc1 (centres undefined),22.4µM*,4.0,-5.1%,2.7%,u,u
SMILES,ALDH1A1 inh,GLA inh pH 4.5,12-hLO inh,GLA spleen mod,HPGD inh,PNC inhibitor
O=C(c1ccco1)N1CCC2(CCCN(Cc3ccncc3)C2)CC1,u,x,4.7%,6.5%,-0.7%,x
COc1ccc(N=c2ssnc2Cl)cc1,1.78µM*,5.3,u,4.6%,2.82µM*,4.7
COC(CNC(=O)c1ccc(N2CCC3(CC2)OCCO3)c([N+](=O)[O-])c1)OC,28.2µM*,2.6,-2.3%,2.8%,-15.8%,29.6
Cn1c(=O)c2c(ncn2CCCc2ccccc2)n(C)c1=O,-7.5%,-7.5,-2.0%,3.9%,3.0%,-88.7*
COc1ccc(CN2C(=O)/C(=C/c3ccc(-c4ccc(Cl)c(C(=O)O)c4)o3)SC2=S)cc1,u,-13.8,x,-4.6%,x,x
COC(=O)c1ccc(N2CCOCC2)c(NC(=O)Nc2cccc(OC)c2)c1,25.1µM*,-3.5,-5.0%,-6.4%,u,u
Cn1cc(Cl)c(C(=O)N/N=C/c2ccc(OS(=O)(=O)c3ccccc3)cc2)n1,u,-11.0,9.5%,8.5%,u,-100.0*
S=C(c1ccc(-c2cccc(Cl)c2)o1)N1CCCCC1,14.1µM*,1.9,x,9.2%,x,x
C=C[C@@](C)(O)CC[C@@H]1[C@@]2(C)CCCC(C)(C)[C@@H]2CC[C@@]1(C)O,39.8µM*!,2.9,-2.7%,10.8%,-8.6%,x
CN(C)c1ccc(CN(C(=O)C2COc3ccccc3O2)C2CCS(=O)(=O)C2)cc1 (centres undefined),4.47µM*,-5.4,-17.9%,1.7%,x,11.1
COc1cccc(Nc2ncc3nc(-c4cc(F)cc(F)c4)c(=O)n(C4CC4)c3n2)c1,15.9%,x,-0.7%,-6.1%,-3.2%,x
CCn1c(=O)c([N+](=O)[O-])c(NCCc2ccccc2)c2ccccc21,u,-2.8,1.3%,-10.8%,15.8µM*,u
O=[N+]([O-])c1ccc(CSCc2ccc(Cl)cc2)cc1,-2.4%[13.5 µM],x,-6.8%[11.4 µM],x,-10.3%,x
O=C(Nc1ccc(N=Nc2ccccc2)cc1)c1cccc(Cl)c1,11.9%,3.7,-1.8%,4.4%,1.8%,-111.2*
O=C(c1cc(=O)[nH]c2ccccc12)N1CCN(c2ccccc2)CC1,u,0.6,x,7.1%,x,x
COc1cccc([C@@H]2Oc3ccc(Br)cc3C[C@H]2OC(=O)Nc2ccc(C)c(Br)c2)c1,-3.8%,-6.9,x,5.2%,-15.0%,x
CCc1cccc(Nc2cnn(C34C[C@@H]5C[C@@H](CC(CC(=O)O)(C5)C3)C4)c(=O)c2Cl)c1,u,1.1[21.1 µM],x,-2.9%,x,x
COc1cccc([C@@H]2Oc3ccc(OC)cc3/C(=N/O[C@@H](C)c3cn([C@H]4COC[C@H]4O)nn3)[C@@H]2O)c1,0.0%[13.5 µM],x,x,5.8%[17.5 µM],x,x
